Values joined by “and” are separate entries in the source; they are usually repeats but may differ in a detail not shown here. Identical values can stand only once. Screen size: about 5,700 compounds; about 85 (1%) were called active. Cut-off read from the data, not from the text of the source: active = p53-positive nuclei above about 36% (passing the limit was not always enough); inactive = the rest. The entries come from a sample that favours actives as a whole.
How the values were obtained:
[1] = p53 stabilisation in HPV-positive human cells, imaging, p53-positive nuclei imaging, 24 h, 48 h (AID 1508601); details: 24/48 h
[2] = target: Cellular tumor antigen p53 (Homo sapiens) (UniProt P04637); assay: as above; details: 24/48 h, stronger effect = higher value
[3] = measured here: cell number at 24 h, Library stock concentration: 500 nM
[4] = measured here: cell number at 24 h, Library stock concentration: 1.5 uM
[5] = measured here: cell number at 24 h, Library stock concentration: 4.6 uM
[6] = measured here: cell number at 24 h, Library stock concentration: 13.7 uM
[7] = measured here: cell number at 24 h, Library stock concentration: 41 uM
[8] = measured here: cell number at 24 h, Library stock concentration: 123 uM
[9] = measured here: cell number at 24 h, Library stock concentration: 370 uM
[10] = measured here: cell number at 24 h, Library stock concentration: 1.111 mM
[11] = measured here: cell number at 24 h, Library stock concentration: 3.333 mM
[12] = measured here: cell number at 24 h, Library stock concentration: 10 mM
[13] = measured here: cell number at 48 h, Library stock concentration: 500 nM
[14] = measured here: cell number at 48 h, Library stock concentration: 1.5 uM
[15] = measured here: cell number at 48 h, Library stock concentration: 4.6 uM
[16] = measured here: cell number at 48 h, Library stock concentration: 13.7 uM
[17] = measured here: cell number at 48 h, Library stock concentration: 41 uM
[18] = measured here: cell number at 48 h, Library stock concentration: 123 uM
[19] = measured here: cell number at 48 h, Library stock concentration: 370 uM
[20] = measured here: cell number at 48 h, Library stock concentration: 1.111 mM
[21] = measured here: cell number at 48 h, Library stock concentration: 3.333 mM
[22] = measured here: cell number at 48 h, Library stock concentration: 10 mM
[23] = Library stock concentration: 500 nM
[24] = Library stock concentration: 1.5 uM
[25] = Library stock concentration: 4.6 uM
[26] = Library stock concentration: 13.7 uM
[27] = Library stock concentration: 41 uM
[28] = Library stock concentration: 123 uM
[29] = Library stock concentration: 370 uM
[30] = Library stock concentration: 1.111 mM
[31] = Library stock concentration: 3.333 mM
[32] = Library stock concentration: 10 mM
[33] = measured here: p53 positive nuclei at 24 h, Library stock concentration: 500 nM
[34] = measured here: p53 positive nuclei at 24 h, Library stock concentration: 1.5 uM
[35] = measured here: p53 positive nuclei at 24 h, Library stock concentration: 4.6 uM
[36] = measured here: p53 positive nuclei at 24 h, Library stock concentration: 13.7 uM
[37] = measured here: p53 positive nuclei at 24 h, Library stock concentration: 41 uM
[38] = measured here: p53 positive nuclei at 24 h, Library stock concentration: 123 uM
[39] = measured here: p53 positive nuclei at 24 h, Library stock concentration: 370 uM
[40] = measured here: p53 positive nuclei at 24 h, Library stock concentration: 1.111 mM
[41] = measured here: p53 positive nuclei at 24 h, Library stock concentration: 3.333 mM
[42] = measured here: p53 positive nuclei at 24 h, Library stock concentration: 10 mM
[43] = measured here: cell number at 24 h, Library stock concentration: 80 uM
[44] = measured here: cell number at 24 h, Library stock concentration: 400 uM
[45] = measured here: cell number at 24 h, Library stock concentration: 2 mM
[46] = measured here: cell number at 48 h, Library stock concentration: 80 uM
[47] = measured here: cell number at 48 h, Library stock concentration: 400 uM
[48] = measured here: cell number at 48 h, Library stock concentration: 2 mM
[49] = Library stock concentration: 80 uM
[50] = Library stock concentration: 400 uM
[51] = Library stock concentration: 2 mM
[52] = measured here: p53 positive nuclei at 24 h, Library stock concentration: 80 uM
[53] = measured here: p53 positive nuclei at 24 h, Library stock concentration: 400 uM
[54] = measured here: p53 positive nuclei at 24 h, Library stock concentration: 2 mM

Cellular tumor antigen p53 (Homo sapiens), sequence (P04637 whole entry, looked up): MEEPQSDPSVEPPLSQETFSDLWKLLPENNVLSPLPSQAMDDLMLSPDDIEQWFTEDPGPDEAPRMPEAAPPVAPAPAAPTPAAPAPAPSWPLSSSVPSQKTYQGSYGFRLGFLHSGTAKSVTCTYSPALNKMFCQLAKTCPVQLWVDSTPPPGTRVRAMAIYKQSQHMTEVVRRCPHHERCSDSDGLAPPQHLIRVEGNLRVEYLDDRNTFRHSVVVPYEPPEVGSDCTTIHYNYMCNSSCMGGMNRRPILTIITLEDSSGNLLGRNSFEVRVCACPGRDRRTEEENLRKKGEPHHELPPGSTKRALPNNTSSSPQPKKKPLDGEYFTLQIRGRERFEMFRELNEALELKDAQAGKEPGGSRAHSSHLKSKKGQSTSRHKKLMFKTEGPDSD

CCCCCCCCCCCCCC=CC(O)C(CO)N(C)C (stereo unspecified)
nuclei count, normalised [1, 3]: 120% | nuclei count, normalised [1, 4]: 110% | nuclei count, normalised [1, 5]: 117% | nuclei count, normalised [1, 6]: 108% | nuclei count, normalised [1, 7]: 110% | nuclei count, normalised [1, 8]: 122% | nuclei count, normalised [1, 9]: 122% | nuclei count, normalised [1, 10]: 118% | nuclei count, normalised [1, 11]: 102% | nuclei count, normalised [1, 12]: 35.8% | nuclei count, normalised [1, 13]: 115% | nuclei count, normalised [1, 14]: 109% | nuclei count, normalised [1, 15]: 107% | nuclei count, normalised [1, 16]: 107% | nuclei count, normalised [1, 17]: 110% | nuclei count, normalised [1, 18]: 114% | nuclei count, normalised [1, 19]: 116% | nuclei count, normalised [1, 20]: 112% | nuclei count, normalised [1, 21]: 109% | nuclei count, normalised [1, 22]: 22.2% | p53-positive nuclei, normalised [2, 23]: -0.17% (inactive) | p53-positive nuclei, normalised [2, 24]: -0.126% (inactive) | p53-positive nuclei, normalised [2, 25]: -0.0366% (inactive) | p53-positive nuclei, normalised [2, 26]: -0.121% (inactive) | p53-positive nuclei, normalised [2, 27]: -0.00454% (inactive) | p53-positive nuclei, normalised [2, 28]: -0.0524% (inactive) | p53-positive nuclei, normalised [2, 29]: 0.0673% (inactive) | p53-positive nuclei, normalised [2, 30]: -0.00344% (inactive) | p53-positive nuclei, normalised [2, 31]: -0.0281% (inactive) | p53-positive nuclei, normalised [2, 32]: 3.77% (inactive) | p53-positive nuclei, normalised [2, 33]: -0.148% | p53-positive nuclei, normalised [2, 34]: -0.148% | p53-positive nuclei, normalised [2, 35]: -0.148% | p53-positive nuclei, normalised [2, 36]: -0.019% | p53-positive nuclei, normalised [2, 37]: -0.0213% | p53-positive nuclei, normalised [2, 38]: -0.148% | p53-positive nuclei, normalised [2, 39]: -0.0899% | p53-positive nuclei, normalised [2, 40]: -0.0918% | p53-positive nuclei, normalised [2, 41]: -0.0113% | p53-positive nuclei, normalised [2, 42]: 3.53%

c1cc(NCCc2c[nH]c3ccccc23)cc(Nc2ccncc2)c1
nuclei count, normalised [1, 43]: 103% | nuclei count, normalised [1, 44]: 107% | nuclei count, normalised [1, 45]: 107% | nuclei count, normalised [1, 12]: 91.3% | nuclei count, normalised [1, 46]: 101% | nuclei count, normalised [1, 47]: 107% | nuclei count, normalised [1, 48]: 108% | nuclei count, normalised [1, 22]: 77.6% | p53-positive nuclei, normalised [2, 49]: -0.0385% (inactive) | p53-positive nuclei, normalised [2, 50]: -0.0904% (inactive) | p53-positive nuclei, normalised [2, 51]: -0.152% (inactive) | p53-positive nuclei, normalised [2, 32]: -0.0614% (inactive) | p53-positive nuclei, normalised [2, 52]: -0.148% | p53-positive nuclei, normalised [2, 53]: -0.0802% | p53-positive nuclei, normalised [2, 54]: 0.142% | p53-positive nuclei, normalised [2, 42]: -0.0614%

COc1ccc(CN2CCN(c3nccc(-c4c(C)nn(C)c4C)n3)CC2=O)cc1
nuclei count, normalised ([1]; measured here: cell number at 24 h, concentration not given here): 101% | nuclei count, normalised ([1]; measured here: cell number at 48 h, concentration not given here): 105% | p53-positive nuclei, normalised ([2]; concentration not given here): -0.125% (inactive) | p53-positive nuclei, normalised ([2]; measured here: p53 positive nuclei at 24 h, concentration not given here): -0.147%

CN(C)CCC(CSc1ccccc1)Nc1ccc(S(=O)(=O)NC(=O)c2ccc(N3CCN(Cc4ccccc4-c4ccc(Cl)cc4)CC3)cc2)cc1[N+](=O)[O-] (stereo unspecified)
nuclei count, normalised [1, 3]: 120% | nuclei count, normalised [1, 4]: 122% | nuclei count, normalised [1, 5]: 117% | nuclei count, normalised [1, 6]: 121% | nuclei count, normalised [1, 7]: 117% | nuclei count, normalised [1, 43]: 111% and 86.3% | nuclei count, normalised [1, 8]: 117% | nuclei count, normalised [1, 9]: 117% | nuclei count, normalised [1, 44]: 109% and 85.3% | nuclei count, normalised [1, 10]: 113% | nuclei count, normalised [1, 45]: 113% and 92.5% | nuclei count, normalised ([1]; measured here: cell number at 24 h, Library stock concentration: 3.33 mM): 105% | nuclei count, normalised [1, 11]: 127% | nuclei count, normalised [1, 12]: 111% and 80.6% and 116% | nuclei count, normalised [1, 13]: 112% | nuclei count, normalised [1, 14]: 111% | nuclei count, normalised [1, 15]: 112% | nuclei count, normalised [1, 16]: 117% | nuclei count, normalised [1, 17]: 114% | nuclei count, normalised [1, 46]: 99.7% and 87.7% | nuclei count, normalised [1, 18]: 112% | nuclei count, normalised [1, 19]: 113% | nuclei count, normalised [1, 47]: 97.6% and 86% | nuclei count, normalised [1, 20]: 112% | nuclei count, normalised [1, 48]: 98% and 96.4% | nuclei count, normalised ([1]; measured here: cell number at 48 h, Library stock concentration: 3.33 mM): 102% | nuclei count, normalised [1, 21]: 126% | nuclei count, normalised [1, 22]: 106% and 92.8% and 127% | p53-positive nuclei, normalised [2, 23]: -0.0213% (inactive) | p53-positive nuclei, normalised [2, 24]: 0.0237% (inactive) | p53-positive nuclei, normalised [2, 25]: 0.0183% (inactive) | p53-positive nuclei, normalised [2, 26]: -0.104% (inactive) | p53-positive nuclei, normalised [2, 27]: -0.0533% (inactive) | p53-positive nuclei, normalised [2, 49]: 0.0591% (inactive) and -0.273% (inactive) | p53-positive nuclei, normalised [2, 28]: -0.176% (inactive) | p53-positive nuclei, normalised [2, 29]: -0.136% (inactive) | p53-positive nuclei, normalised [2, 50]: 0.0679% (inactive) and 0.126% (inactive) | p53-positive nuclei, normalised [2, 30]: -0.092% (inactive) | p53-positive nuclei, normalised [2, 51]: -0.0104% (inactive) and 0.232% (inactive) | p53-positive nuclei, normalised ([2]; Library stock concentration: 3.33 mM): -0.445% (inactive) | p53-positive nuclei, normalised [2, 31]: -0.149% (inactive) | p53-positive nuclei, normalised [2, 32]: -0.104% (inactive) and 0.208% (inactive) and -0.0111% (inactive) | p53-positive nuclei, normalised [2, 33]: 0.154% | p53-positive nuclei, normalised [2, 34]: -0.0609% | p53-positive nuclei, normalised [2, 35]: -0.00335% | p53-positive nuclei, normalised [2, 36]: -0.0575% | p53-positive nuclei, normalised [2, 37]: 0.00542% | p53-positive nuclei, normalised [2, 52]: -0.0528% and -0.0593% | p53-positive nuclei, normalised [2, 38]: -0.105% | p53-positive nuclei, normalised [2, 39]: -0.113% | p53-positive nuclei, normalised [2, 53]: -0.0967% and 0.0394% | p53-positive nuclei, normalised [2, 40]: -0.104% | p53-positive nuclei, normalised [2, 54]: -0.0967% and 0.437% | p53-positive nuclei, normalised ([2]; measured here: p53 positive nuclei at 24 h, Library stock concentration: 3.33 mM): 0.0238% | p53-positive nuclei, normalised [2, 41]: -0.165% | p53-positive nuclei, normalised [2, 42]: -0.00444% and -0.0479% and 0.0019%

Reference: PubChem BioAssay AID1508601 (ICCB-Longwood Screening Facility, Harvard Medical School, 2020)
